Measurements published in PubChem BioAssay AID1159580 (chemical genetic matrix, 2015).
The campaign covered roughly 5,500 compounds. About 2,000 (36%) were called active. Roughly 18% stayed inconclusive and do not appear here. Some of the results follow. Unmarked numbers belong to inactive results. Rule as the data show it: active = normalized growth mostly below about 0.91 (no sharp cut-off); inconclusive = no clear call, values can overlap the other calls; inactive = mostly above about 0.92.

Test: chemical genetic growth profiling, strain panel (AID 1159580);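 also: tested at 20 µM; growth read once vehicle control cultures reached saturation at 30 °C; 1 = growth at the plate median or of vehicle wells; lower values mean less growth of the strain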
Settings: growth OD

## CCCCOc1ccc(CC(=O)NO)cc1
S. cerevisiae deletion strains, locus YJR043C, strain POL32, stronger effect = lower value
  normalized growth: 0.968
S. cerevisiae deletion strains, locus YJR066W, strain TOR1, stronger effect = lower value
  normalized growth: 0.976
S. cerevisiae deletion strains, locus YJR075W, strain HOC1, stronger effect = lower value
  normalized growth: 0.977
S. cerevisiae deletion strains, locus YKL009W, strain mrt4, stronger effect = lower value
  normalized growth: 1.01
S. cerevisiae deletion strains, locus YKL068W, stronger effect = lower value
  normalized growth: 0.999
S. cerevisiae deletion strains, locus YKL085W, strain MDH1 (second series), stronger effect = lower value
  normalized growth: 0.998
S. cerevisiae deletion strains, locus YKL085W, strain MDH1, stronger effect = lower value
  normalized growth: 0.998
S. cerevisiae deletion strains, locus YKL160W, strain elf1, stronger effect = lower value
  normalized growth: 0.984
S. cerevisiae deletion strains, locus YKL190W, strain CNB1, stronger effect = lower value
  normalized growth: 0.994
S. cerevisiae deletion strains, locus YKR001C, strain vps1, stronger effect = lower value
  normalized growth: 0.831 (active)
S. cerevisiae deletion strains, locus YKR026C, strain gcn3, stronger effect = lower value
  normalized growth: 0.991
S. cerevisiae deletion strains, locus YKR091W, strain srl3, stronger effect = lower value
  normalized growth: 0.996
S. cerevisiae deletion strains, locus YLL001W, strain dnm1, stronger effect = lower value
  normalized growth: 0.986
S. cerevisiae deletion strains, locus YLL026W, stronger effect = lower value
  normalized growth: 0.981
S. cerevisiae deletion strains, locus YLL041C, strain sdh2, stronger effect = lower value
  normalized growth: 0.985
S. cerevisiae deletion strains, locus YLR027C, strain aat2, stronger effect = lower value
  normalized growth: 0.97
S. cerevisiae deletion strains, locus YLR039C, strain RIC1, stronger effect = lower value
  normalized growth: 0.731
S. cerevisiae deletion strains, locus YLR058C, strain SHM2, stronger effect = lower value
  normalized growth: 1
S. cerevisiae deletion strains, locus YLR102C, strain apc9, stronger effect = lower value
  normalized growth: 1.01
S. cerevisiae deletion strains, locus YLR113W, strain HOG1, stronger effect = lower value
  normalized growth: 0.963
S. cerevisiae deletion strains, locus YLR221C, strain rsa3, stronger effect = lower value
  normalized growth: 0.963
S. cerevisiae deletion strains, locus YLR258W, strain gsy2, stronger effect = lower value
  normalized growth: 0.984
S. cerevisiae deletion strains, locus YLR262C, strain YPT6 (second series), stronger effect = lower value
  normalized growth: 0.847 (active)
S. cerevisiae deletion strains, locus YLR262C, strain YPT6, stronger effect = lower value
  normalized growth: 0.738
S. cerevisiae deletion strains, locus YLR268W, strain sec22, stronger effect = lower value
  normalized growth: 0.983
S. cerevisiae deletion strains, locus YLR320W, strain mms22, stronger effect = lower value
  normalized growth: 0.958
S. cerevisiae deletion strains, locus YLR330W, strain CHS5, stronger effect = lower value
  normalized growth: 0.988
S. cerevisiae deletion strains, locus YLR342W, strain FKS1 (second series), stronger effect = lower value
  normalized growth: 1.01
S. cerevisiae deletion strains, locus YLR342W, strain FKS1, stronger effect = lower value
  normalized growth: 1.01
S. cerevisiae deletion strains, locus YLR357W, strain rsc2, stronger effect = lower value
  normalized growth: 1
S. cerevisiae deletion strains, locus YLR370C, strain arc18, stronger effect = lower value
  normalized growth: 0.989
S. cerevisiae deletion strains, locus YLR371W, strain rom2, stronger effect = lower value
  normalized growth: 0.999
S. cerevisiae deletion strains, locus YLR384C, strain iki3, stronger effect = lower value
  normalized growth: 0.991
S. cerevisiae deletion strains, locus YLR418C, strain cdc73, stronger effect = lower value
  normalized growth: 0.921
S. cerevisiae deletion strains, locus YML016C, strain PPZ1, stronger effect = lower value
  normalized growth: 1
S. cerevisiae deletion strains, locus YML032C, strain rad52, stronger effect = lower value
  normalized growth: 0.997
S. cerevisiae deletion strains, locus YML120C, strain ndi1, stronger effect = lower value
  normalized growth: 0.991
S. cerevisiae deletion strains, locus YML124C, strain tub3, stronger effect = lower value
  normalized growth: 1
S. cerevisiae deletion strains, locus YMR058W, strain fet3, stronger effect = lower value
  normalized growth: 0.969
S. cerevisiae deletion strains, locus YMR078C, strain ctf18, stronger effect = lower value
  normalized growth: 1
S. cerevisiae deletion strains, locus YMR125W, strain sto1, stronger effect = lower value
  normalized growth: 0.997
S. cerevisiae deletion strains, locus YMR129W, stronger effect = lower value
  normalized growth: 0.996
S. cerevisiae deletion strains, locus YMR205C, strain PFK2, stronger effect = lower value
  normalized growth: 0.984
S. cerevisiae deletion strains, locus YMR223W, strain ubp8, stronger effect = lower value
  normalized growth: 1
S. cerevisiae deletion strains, locus YMR231W, strain pep5, stronger effect = lower value
  normalized growth: 1
S. cerevisiae deletion strains, locus YMR307W, strain GAS1, stronger effect = lower value
  normalized growth: 0.998
S. cerevisiae deletion strains, locus YNL067W, strain RPL9B, stronger effect = lower value
  normalized growth: 0.976
S. cerevisiae deletion strains, locus YNL071W, strain lat1, stronger effect = lower value
  normalized growth: 0.992
S. cerevisiae deletion strains, locus YNL183C, strain NPR1, stronger effect = lower value
  normalized growth: 0.97
S. cerevisiae deletion strains, locus YNL209W, strain ssb2, stronger effect = lower value
  normalized growth: 1.01
S. cerevisiae deletion strains, locus YNL233W, strain BNI4, stronger effect = lower value
  normalized growth: 0.966
S. cerevisiae deletion strains, locus YNL248C, strain rpa49, stronger effect = lower value
  normalized growth: 0.968
S. cerevisiae deletion strains, locus YNL250W, strain rad50, stronger effect = lower value
  normalized growth: 1
S. cerevisiae deletion strains, locus YNL271C, strain bni1, stronger effect = lower value
  normalized growth: 1.01
S. cerevisiae deletion strains, locus YNL298W, strain CLA4, stronger effect = lower value
  normalized growth: 1.01
S. cerevisiae deletion strains, locus YNL307C, strain MCK1, stronger effect = lower value
  normalized growth: 0.999
S. cerevisiae deletion strains, locus YNL322C, strain KRE1 (second series), stronger effect = lower value
  normalized growth: 0.997
S. cerevisiae deletion strains, locus YNR049C, strain mso1, stronger effect = lower value
  normalized growth: 0.995
S. cerevisiae deletion strains, locus YNR052C, strain pop2, stronger effect = lower value
  normalized growth: 1.01
S. cerevisiae deletion strains, locus YOL006C, strain TOP1, stronger effect = lower value
  normalized growth: 0.887
S. cerevisiae deletion strains, locus YOL012C, strain htz1
  normalized growth: 1.47
S. cerevisiae deletion strains, locus YOL147C, strain pex11, stronger effect = lower value
  normalized growth: 1
S. cerevisiae deletion strains, locus YOR001W, strain rrp6, stronger effect = lower value
  normalized growth: 1.01
S. cerevisiae deletion strains, locus YOR061W, strain CKA2, stronger effect = lower value
  normalized growth: 0.985
S. cerevisiae deletion strains, locus YOR069W, strain VPS5, stronger effect = lower value
  normalized growth: 0.997
S. cerevisiae deletion strains, locus YOR070C, strain gyp1, stronger effect = lower value
  normalized growth: 0.999
S. cerevisiae deletion strains, locus YOR080W, strain dia2, stronger effect = lower value
  normalized growth: 0.995
S. cerevisiae deletion strains, locus YOR083W, strain WHI5, stronger effect = lower value
  normalized growth: 0.982
S. cerevisiae deletion strains, locus YOR106W, strain vam3, stronger effect = lower value
  normalized growth: 0.971
S. cerevisiae deletion strains, locus YOR136W, strain idh2, stronger effect = lower value
  normalized growth: 1.01
S. cerevisiae deletion strains, locus YOR144C, strain elg1, stronger effect = lower value
  normalized growth: 1
S. cerevisiae deletion strains, locus YOR184W, strain ser1, stronger effect = lower value
  normalized growth: 0.999
S. cerevisiae deletion strains, locus YOR231W, strain MKK1, stronger effect = lower value
  normalized growth: 1
S. cerevisiae deletion strains, locus YOR265W, strain rbl2, stronger effect = lower value
  normalized growth: 0.997
S. cerevisiae deletion strains, locus YOR270C, strain vph1, stronger effect = lower value
  normalized growth: 0.989
S. cerevisiae deletion strains, locus YOR290C, strain snf2, stronger effect = lower value
  normalized growth: 0.989
S. cerevisiae deletion strains, locus YOR316C, strain cot1, stronger effect = lower value
  normalized growth: 1.01
S. cerevisiae deletion strains, locus YPL051W, strain arl3, stronger effect = lower value
  normalized growth: 0.961
S. cerevisiae deletion strains, locus YPL078C, strain atp4, stronger effect = lower value
  normalized growth: 1
S. cerevisiae deletion strains, locus YPL106C, strain sse1, stronger effect = lower value
  normalized growth: 1.08
S. cerevisiae deletion strains, locus YPL240C, strain hsp82, stronger effect = lower value
  normalized growth: 1
S. cerevisiae deletion strains, locus YPL241C, strain CIN2, stronger effect = lower value
  normalized growth: 0.994
S. cerevisiae deletion strains, locus YPL256C, strain CLN2, stronger effect = lower value
  normalized growth: 1.02
S. cerevisiae deletion strains, locus YPR119W, strain clb2, stronger effect = lower value
  normalized growth: 1.01
S. cerevisiae deletion strains, locus YPR141C, strain kar3, stronger effect = lower value
  normalized growth: 1
S. cerevisiae deletion strains, locus YPR163C, strain tif3, stronger effect = lower value
  normalized growth: 1.01
S. cerevisiae deletion strains, locus YPR167C, strain met16, stronger effect = lower value
  normalized growth: 1.01
S. cerevisiae deletion strains, strain wtn01, stronger effect = lower value
  normalized growth: 0.988
S. cerevisiae strains, strain wild type, stronger effect = lower value
  normalized growth: 0.992
